According to PubChem BioAssay (EPA / NIEHS):
Inconclusive results are not listed. Activity calls are given as the source filed them. The calls were made as follows: active = hit-call score of the fitted dose curve at least 0.9, where 1 is the maximum; inconclusive = response in the unintended direction; inactive = score below 0.9.

Key:
[1] = molecular target: Estrogen receptor (Homo sapiens) + Estrogen receptor beta (Homo sapiens) (UniProt P03372+Q92731); assay: OT_ER_ERaERb_1440: Odyssey Thera (OT) 24-hour HEK293T Protein-Complementation Assay for Estrogen Receptor-alpha/-beta Homodimer (AID 2283356);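 also: heteromer of ER alpha and ER beta binding domains; hits raise reporter fluorescence and both agonists and antagonists give an increase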
Sequence of Estrogen receptor (Homo sapiens) + Estrogen receptor beta (Homo sapiens) (P03372 whole entry, looked up, the tested form may be a part): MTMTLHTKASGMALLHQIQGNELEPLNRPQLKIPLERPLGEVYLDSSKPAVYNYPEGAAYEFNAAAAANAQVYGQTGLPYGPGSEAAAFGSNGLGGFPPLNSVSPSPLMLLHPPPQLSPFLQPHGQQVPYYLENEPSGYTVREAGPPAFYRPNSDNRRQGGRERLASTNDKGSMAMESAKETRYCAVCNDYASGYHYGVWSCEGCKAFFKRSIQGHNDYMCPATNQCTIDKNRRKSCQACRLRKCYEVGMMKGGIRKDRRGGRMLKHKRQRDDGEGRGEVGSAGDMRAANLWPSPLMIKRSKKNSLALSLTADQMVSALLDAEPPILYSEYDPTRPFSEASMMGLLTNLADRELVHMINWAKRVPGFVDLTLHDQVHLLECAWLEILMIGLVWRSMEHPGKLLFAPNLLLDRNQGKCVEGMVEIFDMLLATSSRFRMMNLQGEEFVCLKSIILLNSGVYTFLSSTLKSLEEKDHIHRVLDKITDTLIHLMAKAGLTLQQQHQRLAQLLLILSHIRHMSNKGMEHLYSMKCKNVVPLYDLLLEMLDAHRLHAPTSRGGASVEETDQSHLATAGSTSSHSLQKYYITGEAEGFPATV
Sequence of Estrogen receptor (Homo sapiens) + Estrogen receptor beta (Homo sapiens) (Q92731 whole entry, looked up, the tested form may be a part): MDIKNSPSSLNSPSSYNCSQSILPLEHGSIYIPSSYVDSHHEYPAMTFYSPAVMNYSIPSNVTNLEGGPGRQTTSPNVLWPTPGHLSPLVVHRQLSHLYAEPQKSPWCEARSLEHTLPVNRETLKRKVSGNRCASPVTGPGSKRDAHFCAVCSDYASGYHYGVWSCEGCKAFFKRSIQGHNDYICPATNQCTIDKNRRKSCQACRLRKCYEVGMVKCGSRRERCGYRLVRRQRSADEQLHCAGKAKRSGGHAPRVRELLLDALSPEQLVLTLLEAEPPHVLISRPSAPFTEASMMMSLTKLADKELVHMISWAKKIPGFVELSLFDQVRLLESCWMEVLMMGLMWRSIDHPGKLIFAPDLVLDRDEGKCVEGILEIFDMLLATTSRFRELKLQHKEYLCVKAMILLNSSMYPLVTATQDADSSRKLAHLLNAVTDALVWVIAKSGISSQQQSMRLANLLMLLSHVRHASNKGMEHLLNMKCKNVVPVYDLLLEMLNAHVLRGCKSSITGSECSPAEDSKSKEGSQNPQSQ
Outline: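 Fragment complementation between ER alpha (310-547) and ER beta (263-489) ligand-binding domains in HEK293T cells; signal read 24 h post-dosing by laser scanning cytometer. Gain of fluorescence relative to DMSO fitted.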

[2] = molecular target: Estrogen receptor beta (Homo sapiens) (UniProt Q92731); assay: OT_ER_ERbERb_0480: Odyssey Thera (OT) 8-hour HEK293T Protein-Complementation Assay for Estrogen Receptor-beta/-beta Homodimer (AID 2283357);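 also: active means signal gain over DMSO baseline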
Outline: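 Readout: increase in mean fluorescence intensity (nucleus for agonists; nucleus plus cytoplasm for antagonists) relative to DMSO, from a reporter-fragment complementation of human ER-beta LBD homodimer in HEK293T cells dosed 8 hours.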

[3] = molecular target: guinea pig Sigma Receptor, Non-selective Binding, SIGMAR1 (gene 100135589) (UniProt Q60492); assay: NVS_OR_gSIGMA_NonSelective: NovaScreen (NVS) Nuclear Receptor Binding Assay for guinea pig Sigma Receptor, Non-selective Binding (AID 2283367)
Sequence of guinea pig Sigma Receptor, Non-selective Binding, SIGMAR1 (gene 100135589) (Q60492 whole entry, looked up): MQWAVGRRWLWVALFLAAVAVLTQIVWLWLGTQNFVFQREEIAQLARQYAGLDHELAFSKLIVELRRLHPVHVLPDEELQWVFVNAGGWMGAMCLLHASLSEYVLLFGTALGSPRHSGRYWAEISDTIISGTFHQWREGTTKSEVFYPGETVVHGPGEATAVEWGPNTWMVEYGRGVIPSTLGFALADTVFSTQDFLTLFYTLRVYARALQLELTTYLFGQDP
Outline: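 Guinea pig brain membranes, cell-free radioligand binding; read 1 h after dosing by filter-based scintillation counting. Loss of signal vs DMSO baseline taken as displacement. Primary screen single concentration 25 uM in duplicate; actives retested in concentration series.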

[4] = molecular target: human Dopamine Transporter (DAT), SLC6A3 (gene 6531) (UniProt Q01959); assay: NVS_TR_hDAT: NovaScreen (NVS) Transporter Assay for human Dopamine Transporter (DAT) (AID 2283374);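 also: activity means loss of bound radioligand signal relative to DMSO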
Outline: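 Cell-free radioligand binding to extracted human DAT protein, read 1 h after dosing by filter-based scintillation counting. Loss of specific binding scored against DMSO baseline; primary screen in duplicate at 25 uM, actives then run in concentration series.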

[5] = molecular target: rat Serotonin Transporter (SERT), Slc6a4 (gene 25553) (UniProt P31652); assay: NVS_TR_rSERT: NovaScreen (NVS) Transporter Assay for rat Serotonin Transporter (SERT) (AID 2283375)
Outline: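 Radioligand binding with competitive displacement on rat forebrain membrane preparations, counted by filtration and scintillation after 1 h. Primary single-point duplicates at 25 uM; active chemicals followed up in concentration-response. DMSO served as baseline.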

[6] = molecular target: human Norepinephrine Transporter (NET), SLC6A2 (gene 6530) (UniProt P23975); assay: NVS_TR_hNET: NovaScreen (NVS) Transporter Assay for human Norepinephrine Transporter (NET) (AID 2283377);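 also: cell-free membrane protein extracted from CHO cells expressing human NET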
Sequence of human Norepinephrine Transporter (NET), SLC6A2 (gene 6530) (P23975 whole entry, looked up): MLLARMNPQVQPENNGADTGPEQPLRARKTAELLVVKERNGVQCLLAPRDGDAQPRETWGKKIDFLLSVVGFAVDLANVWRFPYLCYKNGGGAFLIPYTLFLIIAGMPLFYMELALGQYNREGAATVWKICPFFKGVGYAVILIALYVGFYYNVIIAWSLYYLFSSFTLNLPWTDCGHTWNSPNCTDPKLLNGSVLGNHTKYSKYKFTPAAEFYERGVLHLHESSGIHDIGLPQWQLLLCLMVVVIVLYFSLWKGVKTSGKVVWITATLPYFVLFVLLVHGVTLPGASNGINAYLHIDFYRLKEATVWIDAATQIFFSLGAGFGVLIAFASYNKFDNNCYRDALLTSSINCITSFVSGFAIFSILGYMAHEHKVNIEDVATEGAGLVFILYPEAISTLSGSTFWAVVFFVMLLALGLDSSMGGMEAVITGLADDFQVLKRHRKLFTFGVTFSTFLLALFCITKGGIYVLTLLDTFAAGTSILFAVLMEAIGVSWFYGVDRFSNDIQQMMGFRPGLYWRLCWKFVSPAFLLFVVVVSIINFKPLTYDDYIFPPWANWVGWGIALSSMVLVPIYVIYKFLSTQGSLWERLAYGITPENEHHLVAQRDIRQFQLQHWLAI
Outline: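 Radioligand binding to human NET in cell-free CHO-derived protein preparations, read by filter-based scintillation counting 1 hour after dosing. Loss of signal versus DMSO baseline indicated displacement; primary screening in duplicate at 25 uM, actives then titrated.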

[7] = molecular target: human Thyroid Receptor Alpha (TRa), THRA (gene 7067) (UniProt P10827); assay: NVS_NR_hTRa_Antagonist: NovaScreen (NVS) Nuclear Receptor Binding Assay for human Thyroid Receptor Alpha Antagonism (TRa) (AID 2283362);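 also: activity is loss of signal relative to DMSO baseline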
Sequence of human Thyroid Receptor Alpha (TRa), THRA (gene 7067) (P10827 whole entry, looked up): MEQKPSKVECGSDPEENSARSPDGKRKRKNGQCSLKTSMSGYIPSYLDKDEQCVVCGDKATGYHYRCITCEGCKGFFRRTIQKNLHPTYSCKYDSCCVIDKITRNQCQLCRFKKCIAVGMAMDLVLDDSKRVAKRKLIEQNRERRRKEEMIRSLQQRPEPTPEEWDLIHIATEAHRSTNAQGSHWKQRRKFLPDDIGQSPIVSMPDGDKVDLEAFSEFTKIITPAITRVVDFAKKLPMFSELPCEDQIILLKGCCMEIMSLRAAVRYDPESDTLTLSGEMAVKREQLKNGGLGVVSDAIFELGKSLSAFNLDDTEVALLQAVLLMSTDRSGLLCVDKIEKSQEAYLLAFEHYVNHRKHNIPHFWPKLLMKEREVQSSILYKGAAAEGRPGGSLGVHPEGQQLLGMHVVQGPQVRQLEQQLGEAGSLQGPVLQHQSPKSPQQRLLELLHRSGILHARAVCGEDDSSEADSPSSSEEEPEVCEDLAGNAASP
Outline: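 Actives from a duplicate 25 uM single-point screen were retested in concentration series. The cell-free antagonist-format binding assay was read by AlphaLISA chemiluminescence at 1 h, scored as signal loss relative to DMSO.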

[8] = test system: guinea pig Dopamine Transporter (DAT), gene 100714898; assay: NVS_TR_gDAT: NovaScreen (NVS) Transporter Assay for guinea pig Dopamine Transporter (DAT) (AID 2283369);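 also: active compounds lower bound radioligand signal relative to DMSO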
Outline: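 Radioligand displacement on membranes from guinea pig striatum, 2 h exposure, bound label counted by filtration and scintillation. Tested at 25 uM in duplicate, then actives in concentration series to 50 uM; DMSO as negative control.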

[9] = molecular target: mouse Estrogen Receptor alpha (Era), Esr1 (gene 13982) (UniProt P19785); assay: NVS_NR_mERa: NovaScreen (NVS) Nuclear Receptor Binding Assay for mouse Estrogen Receptor alpha (Era) (AID 2283378);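 also: hit means loss of bound radioligand signal relative to DMSO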
Outline: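 Filter radiodetection of radioligand displacement from extracted receptor protein, measured 18 h post-dose. Single 25 uM concentration in duplicate initially, with concentration-series follow-up. Binding loss fitted relative to DMSO.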

[10] = molecular target: PGR (gene 5241) (UniProt P06401); assay: NVS_NR_hPR: NovaScreen (NVS) Nuclear Receptor Binding Assay for human Progestron Receptor (PR) (AID 2283360);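 also: active means loss of bound radioligand signal versus DMSO baseline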
Sequence of PGR (gene 5241) (P06401 whole entry, looked up): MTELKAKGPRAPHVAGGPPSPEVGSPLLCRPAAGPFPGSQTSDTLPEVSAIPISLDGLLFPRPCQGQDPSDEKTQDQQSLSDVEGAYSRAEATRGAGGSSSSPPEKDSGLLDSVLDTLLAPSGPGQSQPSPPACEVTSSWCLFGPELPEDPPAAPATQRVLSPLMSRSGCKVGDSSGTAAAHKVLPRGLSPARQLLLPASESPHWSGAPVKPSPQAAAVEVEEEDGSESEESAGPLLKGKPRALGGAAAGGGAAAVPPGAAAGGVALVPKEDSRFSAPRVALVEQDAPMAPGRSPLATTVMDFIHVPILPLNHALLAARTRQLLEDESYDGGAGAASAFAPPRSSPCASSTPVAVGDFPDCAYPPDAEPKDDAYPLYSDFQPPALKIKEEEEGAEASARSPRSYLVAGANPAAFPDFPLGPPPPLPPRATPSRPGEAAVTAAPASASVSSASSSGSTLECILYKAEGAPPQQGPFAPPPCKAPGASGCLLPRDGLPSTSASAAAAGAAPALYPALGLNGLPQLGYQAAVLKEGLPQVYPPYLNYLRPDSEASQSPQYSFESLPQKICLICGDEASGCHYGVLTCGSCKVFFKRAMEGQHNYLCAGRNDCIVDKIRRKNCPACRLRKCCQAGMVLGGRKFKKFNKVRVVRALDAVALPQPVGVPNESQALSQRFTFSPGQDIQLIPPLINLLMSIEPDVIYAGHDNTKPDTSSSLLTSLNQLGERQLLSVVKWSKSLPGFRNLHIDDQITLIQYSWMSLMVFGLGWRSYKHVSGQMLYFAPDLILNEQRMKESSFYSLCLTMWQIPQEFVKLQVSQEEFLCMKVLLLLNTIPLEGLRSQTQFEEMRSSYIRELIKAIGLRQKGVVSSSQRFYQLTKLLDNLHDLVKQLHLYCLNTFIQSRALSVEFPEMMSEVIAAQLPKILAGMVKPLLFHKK
Outline: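 Radioligand competition binding on receptor extracted from T47D cells, read by scintillation counting 18 h after dosing. Loss of signal versus DMSO; primary screen in duplicate at 25 uM, actives followed in concentration series.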

[11] = molecular target: human Peroxisome Proliferator-activated Receptor alpha (PPARa), PPARA (gene 5465) (UniProt Q07869); assay: NVS_NR_hPPARa: NovaScreen (NVS) Nuclear Receptor Binding Assay for human Peroxisome Proliferator-activated Receptor alpha (PPARa) (AID 2283359);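 also: activity means loss of TR-FRET signal versus DMSO baseline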
Outline: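 Cell-free binding assay with extracted human protein, read by TR-FRET 1 h after chemical dosing. Loss of signal relative to DMSO baseline indicates binding. Primary screen used duplicate single concentration (25 uM); actives followed up in concentration series.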

[12] = molecular target: human Serotonin Transporter (SERT), SLC6A4 (gene 6532) (UniProt P31645); assay: NVS_TR_hSERT: NovaScreen (NVS) Transporter Assay for human Serotonin Transporter (SERT) (AID 2283372)
Sequence of human Serotonin Transporter (SERT), SLC6A4 (gene 6532) (P31645 whole entry, looked up): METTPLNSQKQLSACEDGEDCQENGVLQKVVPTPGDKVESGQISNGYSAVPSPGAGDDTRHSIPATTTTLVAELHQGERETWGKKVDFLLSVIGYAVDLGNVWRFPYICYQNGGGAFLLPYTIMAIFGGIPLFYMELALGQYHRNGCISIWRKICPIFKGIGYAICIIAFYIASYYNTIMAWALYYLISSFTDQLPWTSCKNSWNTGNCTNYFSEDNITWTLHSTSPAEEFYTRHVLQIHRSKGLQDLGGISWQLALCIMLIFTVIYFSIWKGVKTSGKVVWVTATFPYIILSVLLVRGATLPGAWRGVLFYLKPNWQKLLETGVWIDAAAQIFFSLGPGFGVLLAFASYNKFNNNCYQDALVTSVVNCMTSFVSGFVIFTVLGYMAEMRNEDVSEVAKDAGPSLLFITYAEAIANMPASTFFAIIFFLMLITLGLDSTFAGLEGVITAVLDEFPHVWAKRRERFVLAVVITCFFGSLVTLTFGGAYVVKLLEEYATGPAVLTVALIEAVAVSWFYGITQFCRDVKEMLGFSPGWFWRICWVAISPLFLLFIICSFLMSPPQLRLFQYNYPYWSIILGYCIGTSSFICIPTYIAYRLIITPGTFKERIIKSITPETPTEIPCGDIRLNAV
Outline: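 Radioligand binding to native SERT in human platelet membranes, read by filter-based scintillation counting 1 h after dosing. Primary screen in duplicate at 25 uM; actives followed up in concentration series; loss of signal versus DMSO baseline.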

[13] = molecular target: Nuclear receptor subfamily 1 group I member 2 (Homo sapiens) (UniProt O75469); assay: NVS_NR_hPXR: NovaScreen (NVS) Nuclear Receptor Binding Assay for human Pregnane X Receptor (PXR) (AID 2283365);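 also: a drop in FRET signal versus DMSO baseline means the compound binds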
Sequence of Nuclear receptor subfamily 1 group I member 2 (Homo sapiens) (O75469 whole entry, looked up): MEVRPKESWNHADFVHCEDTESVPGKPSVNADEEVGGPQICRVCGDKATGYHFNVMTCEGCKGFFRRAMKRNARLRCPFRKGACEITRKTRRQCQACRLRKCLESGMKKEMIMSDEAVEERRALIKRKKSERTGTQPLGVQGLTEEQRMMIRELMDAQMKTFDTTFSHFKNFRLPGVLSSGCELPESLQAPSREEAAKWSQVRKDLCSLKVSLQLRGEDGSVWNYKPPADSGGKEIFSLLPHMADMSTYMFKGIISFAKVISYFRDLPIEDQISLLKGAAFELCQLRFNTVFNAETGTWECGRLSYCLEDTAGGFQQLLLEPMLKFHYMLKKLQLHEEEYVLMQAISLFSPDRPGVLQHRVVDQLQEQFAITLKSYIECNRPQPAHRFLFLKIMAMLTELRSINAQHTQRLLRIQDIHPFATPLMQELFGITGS
Outline: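 Human PXR binding measured by TR-FRET in a cell-free format, 2 h exposure. Single-concentration duplicates at 25 uM preceded concentration-response retests of actives; endpoint fitted positively relative to DMSO, loss of signal indicating binding.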

[14] = test system: rat Norepinephrine Transporter (NET), gene 83511; assay: NVS_TR_rNET: NovaScreen (NVS) Transporter Assay for rat Norepinephrine Transporter (NET) (AID 2283373)
Outline: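 Rat forebrain membranes; radioligand binding measured by filter-based scintillation counting 1 hour after dosing. Loss of specific binding versus DMSO baseline scored; primary screen in duplicate at 25 uM, actives followed up in concentration series.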

[15] = molecular target: Norway rat Vesicular Monoamine Transporter (VMAT2), neurotransmitter transporter, Slc18a2 (gene 25549) (UniProt Q01827); assay: NVS_TR_rVMAT2: NovaScreen (NVS) Transporter Assay for Norway rat Vesicular Monoamine Transporter (VMAT2), neurotransmitter transporter (AID 2283376);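 also: actives lower the bound radioligand signal below the DMSO level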
Sequence of Norway rat Vesicular Monoamine Transporter (VMAT2), neurotransmitter transporter, Slc18a2 (gene 25549) (Q01827 whole entry, looked up): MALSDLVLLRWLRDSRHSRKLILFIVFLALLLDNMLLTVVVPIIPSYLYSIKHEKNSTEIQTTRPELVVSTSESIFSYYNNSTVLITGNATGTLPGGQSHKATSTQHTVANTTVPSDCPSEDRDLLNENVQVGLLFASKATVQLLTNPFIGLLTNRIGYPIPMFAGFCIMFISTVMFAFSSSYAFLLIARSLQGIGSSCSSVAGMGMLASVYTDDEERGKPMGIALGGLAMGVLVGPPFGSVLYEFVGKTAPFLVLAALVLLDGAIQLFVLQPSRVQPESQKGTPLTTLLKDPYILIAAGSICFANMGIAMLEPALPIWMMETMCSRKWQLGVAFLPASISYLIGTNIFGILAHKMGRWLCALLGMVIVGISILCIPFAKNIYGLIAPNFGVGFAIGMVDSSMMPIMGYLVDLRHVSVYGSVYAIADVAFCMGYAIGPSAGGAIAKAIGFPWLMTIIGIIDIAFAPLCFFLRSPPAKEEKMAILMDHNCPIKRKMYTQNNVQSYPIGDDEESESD
Outline: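 Rat forebrain tissue preparation used in a cell-free radioligand binding format; displacement read by filter-based scintillation counting 1 hour after dosing. Primary screen in duplicate at 25 uM, actives then run in concentration series; loss of signal versus DMSO baseline.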

[16] = molecular target: human Adenosine Transporter (Adot), SLC29A1 (gene 2030) (UniProt Q99808); assay: NVS_TR_hAdoT: NovaScreen (NVS) Transporter Assay for human Adenosine Transporter (Adot) (AID 2283368)
Outline: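 U937-derived membranes, cell-free radioligand binding, filter scintillation 1 h after dosing. 25 uM duplicate screen; hits (e.g. 30% inhibition) run in concentration-response up to 50 uM; loss of signal versus DMSO.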

CSC(=O)c1c(C(F)F)nc(C(F)(F)F)c(C(=O)SC)c1CC(C)C
AC50 [1]: 31 µM (active)
AC50 [2]: 18.1 µM (active)
outcome [3]: inactive
outcome [4]: inactive

C=C(C)CN(CC)c1c([N+](=O)[O-])cc(C(F)(F)F)cc1[N+](=O)[O-]
AC50 [1]: 79.2 µM (active)
outcome [2]: inactive
AC50 [4]: 7.64 µM (active)
outcome [5]: inactive
AC50 [6]: 7.07 µM (active)

CCCCC(C#N)(Cn1cncn1)c1ccc(Cl)cc1 (stereo not given)
outcome [7]: inactive
AC50 [8]: 15.4 µM (active)
AC50 [4]: 7.18 µM (active)

COC(=O)NC(=S)Nc1ccccc1NC(=S)NC(=O)OC
outcome [1]: inactive
outcome [2]: inactive
outcome [9]: inactive

N#CN=C1SCCN1Cc1ccc(Cl)nc1
outcome [3]: inactive

CC(C)=CC1C(C(=O)OCc2coc(Cc3ccccc3)c2)C1(C)C (stereo not given)
outcome [10]: inactive
AC50 [4]: 25 µM (active)
AC50 [6]: 10.2 µM (active)

CCOC(=O)C(C)OC(=O)c1cc(Oc2ccc(C(F)(F)F)cc2Cl)ccc1[N+](=O)[O-] (stereo not given)
outcome [1]: inactive
outcome [2]: inactive
outcome [11]: inactive
outcome [10]: inactive
outcome [7]: inactive
outcome [3]: inactive
outcome [8]: inactive
outcome [12]: inactive
AC50 [4]: 7.94 µM (active)
outcome [5]: inactive

CC(C)(C)C(=O)C(Oc1ccc(Cl)cc1)n1cncn1 (stereo not given)
AC50 [1]: 58.6 µM (active)
outcome [2]: inactive
outcome [7]: inactive
AC50 [13]: 2.31 µM (active)
AC50 [4]: 0.238 µM (active)

CCCN(CC)CC1COC2(CCC(C(C)(C)C)CC2)O1 (stereo not given)
AC50 [1]: 32.2 µM (active)
outcome [2]: inactive
outcome [13]: inactive
AC50 [3]: 0.0101 µM (active)

CC1(C)C(C(=O)OC(C#N)c2cccc(Oc3ccccc3)c2)C1(C)C (stereo not given)
outcome [1]: inactive
outcome [2]: inactive
AC50 [8]: 15.8 µM (active)
AC50 [4]: 9.99 µM (active)

Cc1cc(C)nc(Nc2ccccc2)n1
AC50 [8]: 22 µM (active)
AC50 [14]: 6.21 µM (active)
AC50 [4]: 25 µM (active)
outcome [15]: inactive
AC50 [6]: 4.72 µM (active)

O=P(O)(O)CCCl
AC50 [6]: 10.6 µM (active)

CCN(CC)C(=O)C(C)Oc1cccc2ccccc12 (stereo not given)
outcome [1]: inactive
outcome [2]: inactive
AC50 [3]: 18.8 µM (active)
AC50 [4]: 10.4 µM (active)

CC(C)NC(=O)N1CC(=O)N(c2cc(Cl)cc(Cl)c2)C1=O
outcome [15]: inactive

CN=C=S
outcome [10]: inactive
outcome [7]: inactive

Cc1c(COC(=O)[C@@H]2[C@H](/C=C(\Cl)C(F)(F)F)C2(C)C)cccc1-c1ccccc1
AC50 [1]: 72.3 µM (active)
outcome [2]: inactive
outcome [10]: inactive
AC50 [6]: 0.345 µM (active)

CCNC(=O)NC(=O)C(C#N)=NOC
outcome [13]: inactive

N#Cc1c[nH]cc1-c1cccc2c1OC(F)(F)O2
outcome [15]: inactive

CCOP(=S)(OCC)Oc1nc(Cl)n(C(C)C)n1
outcome [15]: inactive

COP(=S)(OC)Oc1ccc([N+](=O)[O-])c(C)c1
outcome [1]: inactive
outcome [2]: inactive
AC50 [10]: 4.97 µM (active)
outcome [7]: inactive
AC50 [3]: 3.93 µM (active)
AC50 [12]: 1.99 µM (active)
AC50 [4]: 4.96 µM (active)
AC50 [5]: 3.37 µM (active)

Nc1c(Cl)c(Cl)nc(C(=O)O)c1Cl
outcome [1]: inactive
outcome [2]: inactive
outcome [16]: inactive

OC(c1ccc(Cl)cc1)(c1ccc(Cl)cc1)C(Cl)(Cl)Cl
AC50 [1]: 11.9 µM (active)
AC50 [2]: 12 µM (active)
outcome [7]: inactive
outcome [8]: inactive
AC50 [4]: 8.54 µM (active)
outcome [9]: inactive

CC1(C)CON(Cc2ccccc2Cl)C1=O
outcome [1]: inactive
outcome [2]: inactive
AC50 [3]: 15.2 µM (active)
AC50 [4]: 6.47 µM (active)

CC(C)C1(C)N=C(c2ncccc2C(=O)O)NC1=O (stereo not given)
outcome [13]: inactive

N#Cc1c(Cl)cccc1Cl
outcome [1]: inactive
outcome [2]: inactive
outcome [10]: inactive
outcome [7]: inactive
outcome [13]: inactive

CCOc1nc(F)cc2nc(S(=O)(=O)Nc3c(Cl)cccc3Cl)nn12
outcome [1]: inactive
outcome [2]: inactive
outcome [12]: inactive
outcome [5]: inactive

Cc1nc(N(C)C)nc(OC(=O)N(C)C)c1C
outcome [1]: inactive
outcome [2]: inactive

CC1(C)C(C=C(Cl)Cl)C1C(=O)OC(C#N)c1cccc(Oc2ccccc2)c1 (stereo not given)
outcome [1]: inactive
outcome [2]: inactive
outcome [10]: inactive
AC50 [8]: 9.19 µM (active)
AC50 [4]: 6.48 µM (active)
AC50 [6]: 12.2 µM (active)

Cn1c(-c2ccccc2)cc(-c2ccccc2)[n+]1C
outcome [2]: inactive
AC50 [3]: 0.133 µM (active)
outcome [14]: inactive
AC50 [6]: 2.75 µM (active)
